Source: PubChem BioAssay (NCI)
Values joined by “and” are separate entries in the source; they are usually repeats but may differ in a detail not shown here. Equal values may be shown once. About 83,000 compounds went through this panel and 20% of them were active in at least one assay; those are over-represented in the sample as a whole.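 Assay: single dose, 48 h. Readout: percent growth (0 = no net growth; negative = cell death). Active: <10.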 Active and inactive are the calls of the source.

These molecules were tested on UO-31 renal (assay: NCI-60 one-dose screen, 48 h (100 = growth as untreated, 0 = no growth, -100 = all killed)). Settings: 10 µM.
Experimental: Growth inhibition of the UO-31 human tumor cell line is measured as a screen for anti-cancer activity. Cells are grown in 96 well plates and exposed to the test compound for 48 hours. Compounds are tested at a single concentration, which is 10^-5 M for most compounds. The reported endpoint is percent growth (GI% or GIPRCNT), where numbers from 0 - 100% represent growth inhibition, and numbers from -100% - 0 represent cell death. For example, a value of 40 represents 60% growth inhibition. A value of 0 means no net growth occurred over the course of the experiment. A value of -40 indicates 40% of cells at the beginning of the experiment died by the end of the experiment. A value of -100 means all cells are dead at the end of the experiment.
NCI-60 Human Tumor Cell Lines Screen was performed using the standard one-dose NCI protocol, which is described in more detail at https://dtp.cancer.gov/discovery_development/nci-60/default.htm.
Compounds with GIPRCNT values below 10 were considered active. Activity score was based on GIPRCNT using the following formula: […]
Score is 0 for GIPRCNT values of 100 or above, 50 for GIPRCNT values of 0, and 100 for GIPRCNT values of -100.
With CC#C[C@]1(O)CC[C@H]2[C@@H]3CCC4=CC(=O)CCC4=C3[C@@H](c3ccc4c(c3)OCO4)C[C@@]21C the growth was 66.1% (inactive).

Same assay, conditions: 10 µM unless noted
In the case of O=C1c2ccccc2C(=O)N1/N=C/c1ccc2c(c1)OCO2, the growth was 81.2% (inactive). For Oc1c(CN2CCCCC2)ccc2cccnc12, the growth was 8.37% (active) and -0.287% (active). In the case of CCOc1ccc2cc(-c3nn(CC4CCN(C)CC4)c4ncnc(N)c34)ccc2c1, the growth was 60.7% (inactive) and 62.9% (inactive). For Cc1cc(O)c(C(C)C)cc1S(=O)(=O)O (tested in a mixture with another compound), the growth was 90.7% (inactive) and -18.5% (active) and 77.4% (inactive). For COc1ccc(Cn2c(NCCN=C(N)N)nc(=O)n(Cc3ccc(F)cc3)c2=O)cc1, the growth was 77.7% (inactive) and 75.3% (inactive). With Oc1nc(NCCc2ccccc2)sc1/C=C1\C=Nc2ncccc21 the growth was 36.6% (inactive) and 25.2% (inactive). For O=C(Nc1cccc(Cl)c1)c1cc2ccccc2cc1O, the growth was 5.45% (active) and -9.87% (active). For CC(C)Cc1ccc(C(C)C(=O)NCc2ccc(Cn3c(=O)sn(CCCI)c3=O)cc2)cc1 (stereo not given), the growth was 70.3% (inactive) and -100% (active). With Cc1nn(-c2ccc(Cl)cc2)c2ncnc(N/N=C/c3ccccc3O)c12 the growth was 35.2% (inactive) and -11.4% (active). With Fc1ccccc1Nc1n[nH]c(=S)s1 the growth was 95.5% (inactive). For CCN(CC)CCCC(C)Nc1ccnc2cc(Oc3ccccc3)ccc12 (stereo not given), the growth was 49.2% (inactive) and 50.6% (inactive). For NC(=O)C1CC2C=CC1C2 (stereo not given), the growth was 100% (inactive) and 86.8% (inactive). For COc1ccccc1/C=N\N=C(N/N=C/c1ccccc1OC)N/N=C/c1ccccc1OC, the growth was 50.4% (inactive) and -10.3% (active). For COc1cc2c(Nc3ccc(Cl)c(Cl)c3F)ncnc2cc1OCC1C[C@@H]2CN(C)C[C@@H]2C1 (stereo not given in full), the growth was -84.8% (active) and -66.7% (active). In the case of CCN(CC)CCCC(CNc1ccnc2cc(Cl)ccc12)c1ccc(Cl)cc1 (stereo not given), the growth was -91.5% (active) and -65.7% (active). S=C1SCN(Cc2ccccc2)CN1Cc1ccccc1 was tested, and the growth was 26.7% (inactive). CCC(C)C1(C2CCCC2)NC(=O)NC1=O (stereo not given) was tested, and the growth was 86.3% (inactive) and 96.6% (inactive). O=C1NC(=O)C2(CCc3ccccc32)N1 (stereo not given) was tested, and the growth was 101% (inactive) and 85.3% (inactive). With CCC(O)c1ccccc1 (stereo not given) the growth was 98.8% (inactive) and 91.3% (inactive). CCOc1ccc(Nc2c3ccccc3nc3ccccc23)cc1 was tested, and the growth was 62.8% (inactive) and 0.768% (active) and 1.99% (active). For O=C(O)C1(C(=O)O)CCC1.[NH2-].[NH2-].[Pt+2], the growth was 75.6% (inactive) and 103% (inactive). For O=C(Nc1ccc(Cl)cc1)c1cc2ccccc2cc1O, the growth was 10.9% (inactive) and 4.71% (active). CN1CCN(Cc2occc(=O)c2O)CCN(C)CCN(Cc2occc(=O)c2O)CC1 was tested, and the growth was 92.2% (inactive) and 66.6% (inactive). In the case of CCC(=O)C(CC)c1cccc(OC)c1 (stereo not given), the growth was 89.9% (inactive). For CC1CCCc2sc3nc(NNC(=O)c4cnccn4)n(-c4ccccc4)c(=O)c3c21 (stereo not given), the growth was 8.23% (active) and 5.71% (active). In the case of S=C(S)N1CCCC1, the growth was 88.3% (inactive) and 76.4% (inactive). In the case of CC1=CCC2CC1C2(C)C (stereo not given), the growth was 89% (inactive) and 96.1% (inactive). For COc1cc(NS(C)(=O)=O)ccc1Nc1c2ccccc2nc2c(C)cccc12, the growth was -22.1% (active) and -17.6% (active). O=[N+]([O-])c1ccc2nc3c4ccccc4c4ccccc4c3nc2c1 was tested, and the growth was 75.3% (inactive). O=[N+]([O-])c1ccccc1/C=N\Nc1ccccc1 was tested, and the growth was 50.6% (inactive) and 47.3% (inactive). COc1cc2nc(N3CCN(C(=O)C4COc5ccccc5O4)CC3)nc(N)c2cc1OC (stereo not given) was tested, and the growth was 94.5% (inactive) and 98.7% (inactive) and 85% (inactive). CCCCOc1cc(C(=O)NCCN(CC)CC)c2ccccc2n1 was tested, and the growth was 59.1% (inactive) and 78% (inactive). In the case of O=[N+]([O-])c1ccc(/C=N\NC(=S)Nc2ccc(F)cc2)cc1, the growth was 96.9% (inactive) and 102% (inactive). With Cc1cc(C)c(N)c(Br)c1 the growth was 92.3% (inactive) and 87.9% (inactive). For CN(C)c1ccc(C(=C2C=CC(=[N+](C)C)C=C2)c2ccccc2Cl)cc1, the growth was -28.9% (active) and -12.3% (active). With O=C(/C=C/c1ccccn1)c1ccccc1O the growth was -17.5% (active) and 74.7% (inactive). In the case of COc1ccc(/C(C#N)=C/c2ccccn2)cc1, the growth was 95.5% (inactive) and 98.9% (inactive). With CC(=O)c1ccccc1O the growth was 80% (inactive) and 90.5% (inactive) and 68.1% (inactive).

Same assay, conditions: 100 µM
In the case of CC#C[C@]1(O)CC[C@H]2[C@@H]3CCC4=CC(=O)CCC4=C3[C@@H](c3ccc4c(c3)OCO4)C[C@@]21C, the growth was -42.4% (active).
